Laboratory results published in the supplement of paper PMC3545927.
Some of the results follow. No count for the full screen is at hand.

Molecular target: furin, P09958
Experiment: furin cleavage Z-score vs untreated control; higher = more cleavage, active = 3.5 or more, inactive = 1 or less, 8 variable residues between constant flanks
Summary of the method: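 Peptides 8 residues long, fused to a cDNA oligonucleotide, were fixed to magnetic beads by the N-terminus and exposed to purified furin. The 0.01 ml reactions contained 50 mM HEPES pH 7.5 with CaCl2 and NaCl at 1:10 enzyme:substrate and ran 7.5, 15 or 30 min. For the cleavage Z-score, log counts of sequenced released DNA were compared with furin-free reactions, lowess-adjusted and scaled by median absolute deviation.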

Chain of furin, P09958 (P09958 whole entry): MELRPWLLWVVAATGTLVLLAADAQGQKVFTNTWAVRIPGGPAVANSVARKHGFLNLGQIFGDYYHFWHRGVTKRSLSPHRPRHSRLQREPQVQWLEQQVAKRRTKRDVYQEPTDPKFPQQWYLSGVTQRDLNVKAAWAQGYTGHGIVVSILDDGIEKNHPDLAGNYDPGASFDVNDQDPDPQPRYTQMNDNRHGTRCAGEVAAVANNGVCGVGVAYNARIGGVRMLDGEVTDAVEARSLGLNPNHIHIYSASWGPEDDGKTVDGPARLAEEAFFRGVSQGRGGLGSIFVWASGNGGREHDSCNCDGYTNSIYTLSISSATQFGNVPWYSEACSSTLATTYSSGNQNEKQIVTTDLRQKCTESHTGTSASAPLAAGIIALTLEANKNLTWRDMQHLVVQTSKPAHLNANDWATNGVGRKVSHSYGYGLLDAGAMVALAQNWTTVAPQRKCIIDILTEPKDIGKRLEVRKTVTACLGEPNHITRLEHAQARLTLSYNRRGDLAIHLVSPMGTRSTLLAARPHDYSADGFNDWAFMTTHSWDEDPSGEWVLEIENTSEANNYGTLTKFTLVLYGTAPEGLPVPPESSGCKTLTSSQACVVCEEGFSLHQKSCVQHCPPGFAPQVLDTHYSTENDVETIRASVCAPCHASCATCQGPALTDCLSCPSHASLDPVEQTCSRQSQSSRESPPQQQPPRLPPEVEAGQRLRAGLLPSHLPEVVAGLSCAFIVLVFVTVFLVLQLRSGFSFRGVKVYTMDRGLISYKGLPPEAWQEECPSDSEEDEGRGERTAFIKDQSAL

Row | Sequence | furin cleavage Z-score (7.5 min) | furin cleavage Z-score (15 min) | furin cleavage Z-score (30 min)
1 | CAVAKAVDFIAGNASASA [HC755] | -0.603 (inactive) | -0.471 (inactive) | -1.43 (inactive)
2 | CARRVRSAEEAGNASASA [FS-2376] | 7.77 (active) | 9.29 (active) | 6.7 (active)
3 | CARQPRLVGAAGNASASA [FS-2171] | -0.691 (inactive) | -0.656 (inactive) | -0.39 (inactive)
4 | CALRKRLTPLAGNASASA [FS-1883] | -1.32 (inactive) | -0.87 (inactive) | 0.456 (inactive)
5 | CARASRDVAQAGNASASA [FS-1686] | 3.28 | 3.03 | 3.8 (active)
6 | CARRVRSVILAGNASASA [FS-2301] | -0.109 (inactive) | -0.0349 (inactive) | 1.3
7 | CARRVRSRTHAGNASASA [FS-3071] | 0.143 (inactive) | 0.522 (inactive) | 1.9
8 | CALRKRLLRDAGNASASA [FS-686] | 9.49 (active) | 11.5 (active) | 8.89 (active)
9 | CARASRDSSEAGNASASA [FS-2892] | -0.582 (inactive) | 0.0813 (inactive) | -0.0253 (inactive)
10 | CARALRNVWQAGNASASA [FS-1682] | -1.32 (inactive) | 1.58 | 0.167 (inactive)
11 | CARMKRKVGAAGNASASA [FS-1752] | 2.2 | 4.54 (active) | 4.95 (active)
12 | CAKCTTPCSGAGNASASA [HC1954] | -0.367 (inactive) | 0.0622 (inactive) | 0.776 (inactive)
13 | CAEVVTSTWKAGNASASA [HC2254] | -0.33 (inactive) | -0.194 (inactive) | 1.09
14 | CAGVCCSMSYAGNASASA [HC1996] | -0.333 (inactive) | -0.0583 (inactive) | 0.735 (inactive)
15 | CARRMRRAGQAGNASASA [FS-2178] | 3.82 (active) | 5.28 (active) | 6.43 (active)
16 | CAQMYTNVDQAGNASASA [HC710] | 0.349 (inactive) | -0.937 (inactive) | 0.488 (inactive)
17 | CARRKRAKVEAGNASASA [FS-3051] | 2.74 | 5.28 (active) | 7.03 (active)
18 | CARRKRAVNPAGNASASA [FS-2294] | 5.19 (active) | 3.83 (active) | 4.64 (active)
19 | CALRKRSVDQAGNASASA [FS-1884] | 6.21 (active) | 7.15 (active) | 6.93 (active)
20 | CANWTRGERCAGNASASA [HC483] | 0.47 (inactive) | 1.14 | 0.279 (inactive)
21 | CAFVVTSTWVAGNASASA [HC2147] | 0.62 (inactive) | 0.171 (inactive) | -0.5 (inactive)
22 | CAGENLYFQGAGNASASA [TV2] | -1.7 (inactive) | -0.261 (inactive) | -0.768 (inactive)

Row | Sequence | furin cleavage Z-score (7.5 min) | furin cleavage Z-score (15 min) | furin cleavage Z-score (30 min)
23 | CAVVCCHMSYAGNASASA [HC109] | 1.01 | -0.749 (inactive) | 0.554 (inactive)
24 | CAGAYMSKAHAGNASASA [HC793] | -0.996 (inactive) | -1.61 (inactive) | -0.903 (inactive)
25 | CASTPCSHHLAGNASASA [HC2535] | 0.275 (inactive) | 0.419 (inactive) | -0.167 (inactive)
26 | CARRKRYRNFAGNASASA [FS-1836] | 1.23 | 0.582 (inactive) | 2.95
27 | CARRKKARGPAGNASASA [FS-2776] | 0.453 (inactive) | -0.0472 (inactive) | -0.48 (inactive)
28 | CARRKRSVAQAGNASASA [FS-1919] | 4.44 (active) | 4.31 (active) | 4.11 (active)
29 | CAREDRFFCPAGNASASA [FS-2001] | -0.0818 (inactive) | 0.295 (inactive) | -0.529 (inactive)
30 | CARMKRFRVDAGNASASA [FS-2719] | -0.757 (inactive) | 0.996 (inactive) | 1.75
31 | CARMKRSRCPAGNASASA [FS-2721] | 5.18 (active) | 7.21 (active) | 5.91 (active)
32 | CARRKRKEKQAGNASASA [FS-3231] | -1.72 (inactive) | -1.54 (inactive) | 0.219 (inactive)
33 | CARRKRSRKPAGNASASA [FS-1835] | 6.72 (active) | 6.37 (active) | 6.82 (active)
34 | CATPCTCGSSAGNASASA [HC721] | -1.49 (inactive) | -2.13 (inactive) | -1.32 (inactive)
35 | CAEECSQHLPAGNASASA [HC1015] | 0.447 (inactive) | 0.0813 (inactive) | -0.935 (inactive)
36 | CAPRARKNRSAGNASASA [FS-949] | 12.3 (active) | 12.6 (active) | 8.81 (active)
37 | CAPRARSRRSAGNASASA [FS-1053] | 9.77 (active) | 10.8 (active) | 8.95 (active)
38 | CAEEIRVNRSAGNASASA [FS-229] | 2.33 | 0.724 (inactive) | 1.69
39 | CATTTRKNRSAGNASASA [FS-1498] | 8.64 (active) | 11 (active) | 7.73 (active)
40 | CALRAYMNTPAGNASASA [HC930] | 0.0194 (inactive) | -1.18 (inactive) | 0.0807 (inactive)
41 | CALRARKNRSAGNASASA [FS-942] | 8.1 (active) | 8.12 (active) | 6.93 (active)
42 | CATTTCSGSWAGNASASA [HC1878] | -0.962 (inactive) | 0.367 (inactive) | -0.313 (inactive)
43 | CAPRAAERRSAGNASASA [FS-74] | -1.2 (inactive) | -1.99 (inactive) | -1.56 (inactive)
